Measured values: PubChem BioAssay
Activity calls are given as the source filed them. Unless noted, the rule behind the calls is not given here.

Assays:
[1] = system: Wnt5a (protein binding on small-molecule microarray); assay: Wnt5a binders on small-molecule microarray, primary screen, biophysical, 635/667 nm fluorescence (AID 1142); settings: 635 nm fluorescence, higher = more signal;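 note: fluorescence read at 667 nm with signal to noise per printed feature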
[2] = cell viability in Huh7 cells, primary screen, cytotoxicity control for HCV replication inhibitor project, CellTiter-Glo luminescence, basal, 48 h (AID 1143); settings: Huh7 HCV replicon, higher = more signal, called active from +8 up or from −8 down;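 note: Huh7 hepatoma cells carrying a hepatitis C replication reporter with no stimulus; test concentration not given here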
[3] = P. aeruginosa biofilm formation inhibitors, primary screen, PAO1 strain, BacTiter-Glo luminescence, LB-PBS (AID 1144); settings: 12 h, higher = more signal
[4] = CREB reporter modulators without forskolin, primary screen, cell-based, PC12, CRE-LacZ reporter, unstimulated (AID 1145); settings: no forskolin, luminescence, 4.5 h, higher = more signal, called active from +8 up or from −8 down
[5] = CREB reporter modulators under forskolin, primary screen, cell-based, PC12, CRE-LacZ reporter, forskolin-stimulated (AID 1146); settings: luminescence, 4.5 h, higher = more signal, called active from +8 up or from −8 down;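 note: PC12 cells with 6xCRE LacZ reporter stimulated by forskolin 10 µM; beta-galactosidase reporter signal reflecting CREB driven transcription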
[6] = biological target: Streptavidin (Streptomyces avidinii) (UniProt P22629); assay: streptavidin binders on small-molecule microarray, primary screen, artefact control for SMM compound annotation, biophysical, 635/667 nm fluorescence (AID 1147); settings: streptavidin binding, higher = more signal;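 note: signal reflects streptavidin binding to arrayed compounds as a control protein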
[7] = small-molecule binders of probe aInhba, primary screen, biochemical, small-molecule microarray, 635/667 nm fluorescence (AID 1148); settings: higher = more signal;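 note: score merges 667nm spot fluorescence with signal-to-noise for antibody binding to printed compounds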
Torsin-1A (Homo sapiens) [8] = biological target: Torsin-1A (Homo sapiens) (UniProt O14656); assay: torsin A binders from cell lysate, primary screen, small-molecule microarray, wild-type, 635/667 nm (AID 1149); settings: COS7 hTOR1A-WT lysate, 635 nm fluorescence, higher = more signal
Torsin-1A (Homo sapiens) [9] = biological target: Torsin-1A (Homo sapiens) (UniProt O14656); assay: small-molecule binders of mutant TOR1A in lysate, primary screen, cell lysate, small-molecule microarray, COS7 lysate, 635/667 nm fluorescence (AID 1150); settings: COS7 hTOR1A mutant lysate, 635 nm fluorescence, higher = more signal;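 note: score pools 667 nm emission and signal to noise measuring lysate protein binding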
[10] = system: Sonic hedgehog protein (Shh); assay: small-molecule binders of Shh protein, primary screen, biochemical, small-molecule microarray, 635/667 nm fluorescence (AID 1151); settings: small-molecule microarray binding, 635 nm fluorescence; higher = more signal;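 note: Shh protein binding to compounds spotted on small-molecule microarray slides; score combines spot fluorescence intensity with signal-to-noise across triplicate slides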
[11] = E. coli DRC41 culture turbidity changes, primary screen, E. coli filamentation inducer project, strain DRC41, OD650, 48 h (AID 1152);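 note: E. coli MC1000 strain DRC41 lacking acrAB efflux pump and sulA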; settings: E. coli DRC41 (acrAB sulA), higher = more signal, called active from +8 up or from −8 down
[12] = small-molecule binders of probe aLefty1, primary screen, biochemical, small-molecule microarray, 635/667 nm fluorescence (AID 1153); settings: higher = more signal;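 note: score merges spot fluorescence with signal-to-noise ratio from the scanned slide images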
[13] = PSAC antagonists in infected red cells, primary screen, cell-based, P. falciparum Indochina, OD700, 1 h (AID 1154); settings: P. falciparum Indochina infected RBC osmotic lysis, higher = more signal, called active from +8 up or from −8 down
[14] = PSAC antagonists in infected red cells, primary screen, cell-based, P. falciparum Indochina, OD700, 2 h (AID 1155);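 note: lysis reports solute entry through the parasite surface anion channel PSAC; channel blockers reduce lysis of infected cells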; settings: P. falciparum Indochina infected erythrocytes, osmotic lysis OD700; higher = more signal, called active from +8 up or from −8 down
[15] = osmotic lysis modulators in infected erythrocytes, primary screen, PSAC antagonist project, cell-based, P. falciparum Indochina, OD700, 3 h (AID 1156); settings: higher = more signal, called active from +8 up or from −8 down
[16] = PSAC antagonists in infected red cells, primary screen, cell-based, P. falciparum Indochina, OD700, 18 h (AID 1157); settings: P. falciparum Indochina infected erythrocytes, osmotic lysis OD700, 18 h; higher = more signal, called active from +8 up or from −8 down
[17] = modulators of S6 phosphorylation in cells, primary screen, cell-based, A549, cytoblot, luminescence, serum-stimulated (AID 1158); settings: A549 phospho-S6 cytoblot, 5 h, higher = more signal;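 note: serum-stimulated A549 lung adenocarcinoma cells; signal is phosphorylated S6 detected by cytoblot immunostaining with HRP secondary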
[18] = biological target: NADPH oxidase 2 (Homo sapiens) (UniProt P04839); assay: NOX2-dependent H2O2 signal modulators, primary screen, NOX inhibitor project, cell-based, HEK293-NOX2, PMA-stimulated, Amplex Red fluorescence (AID 1159); settings: 45 min, higher = more signal, called active from +8 up or from −8 down; note: test concentration not given here
[19] = biological target: NADPH oxidase 4 (Homo sapiens) (UniProt Q9NPH5); assay: NOX4-dependent H2O2 signal modulators, primary screen, NOX inhibitor project, cell-based, HEK293-NOX4, tetracycline-induced, Amplex Red fluorescence (AID 1160); settings: 45 min, higher = more signal, called active from +8 up or from −8 down
[20] = biological target: NADPH oxidase 5 (Homo sapiens) (UniProt Q96PH1); assay: NOX5-dependent H2O2 signal modulators, primary screen, NOX inhibitor project, cell-based, HEK293-NOX5, Amplex Red fluorescence (AID 1161); settings: HEK293-NOX5, ionomycin, 45 min, higher = more signal
Sequence of NADPH oxidase 5 (Homo sapiens) (Q96PH1 whole entry, looked up): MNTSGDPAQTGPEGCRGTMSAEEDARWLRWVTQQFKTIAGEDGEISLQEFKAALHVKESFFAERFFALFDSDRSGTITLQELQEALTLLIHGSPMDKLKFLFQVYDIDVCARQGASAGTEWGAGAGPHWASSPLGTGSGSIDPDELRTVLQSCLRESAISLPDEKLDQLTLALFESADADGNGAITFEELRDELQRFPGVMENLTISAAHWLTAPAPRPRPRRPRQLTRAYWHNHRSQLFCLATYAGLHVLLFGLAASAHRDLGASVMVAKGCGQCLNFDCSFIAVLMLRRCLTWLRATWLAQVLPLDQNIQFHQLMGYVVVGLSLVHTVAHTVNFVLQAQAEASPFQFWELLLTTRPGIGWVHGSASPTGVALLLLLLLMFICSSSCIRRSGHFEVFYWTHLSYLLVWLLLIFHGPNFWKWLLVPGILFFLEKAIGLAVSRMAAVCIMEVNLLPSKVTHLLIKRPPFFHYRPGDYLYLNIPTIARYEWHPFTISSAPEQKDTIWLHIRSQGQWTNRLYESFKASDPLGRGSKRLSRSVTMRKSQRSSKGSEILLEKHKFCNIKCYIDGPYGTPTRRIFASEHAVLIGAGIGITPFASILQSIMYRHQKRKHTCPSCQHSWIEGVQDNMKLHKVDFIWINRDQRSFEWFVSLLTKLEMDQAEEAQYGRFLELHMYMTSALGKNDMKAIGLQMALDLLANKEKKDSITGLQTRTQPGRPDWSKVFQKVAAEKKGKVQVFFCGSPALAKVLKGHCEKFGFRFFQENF

Sequence of NADPH oxidase 2 (Homo sapiens) (P04839 whole entry, looked up): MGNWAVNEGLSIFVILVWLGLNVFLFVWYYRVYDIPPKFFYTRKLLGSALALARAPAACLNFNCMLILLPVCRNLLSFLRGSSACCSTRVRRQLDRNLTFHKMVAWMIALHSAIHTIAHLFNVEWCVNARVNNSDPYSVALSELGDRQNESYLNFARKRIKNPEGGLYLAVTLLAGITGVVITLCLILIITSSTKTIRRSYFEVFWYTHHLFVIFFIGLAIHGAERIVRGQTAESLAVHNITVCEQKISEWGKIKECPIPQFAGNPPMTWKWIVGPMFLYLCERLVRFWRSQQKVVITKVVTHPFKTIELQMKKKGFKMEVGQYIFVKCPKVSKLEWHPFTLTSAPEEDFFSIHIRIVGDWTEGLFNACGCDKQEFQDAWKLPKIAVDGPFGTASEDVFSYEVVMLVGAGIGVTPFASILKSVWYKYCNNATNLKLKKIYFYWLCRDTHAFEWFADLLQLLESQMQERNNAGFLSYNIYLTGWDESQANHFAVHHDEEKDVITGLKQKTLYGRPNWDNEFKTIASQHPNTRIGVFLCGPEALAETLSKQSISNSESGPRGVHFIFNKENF
Sequence of Streptavidin (Streptomyces avidinii) (P22629 whole entry, looked up): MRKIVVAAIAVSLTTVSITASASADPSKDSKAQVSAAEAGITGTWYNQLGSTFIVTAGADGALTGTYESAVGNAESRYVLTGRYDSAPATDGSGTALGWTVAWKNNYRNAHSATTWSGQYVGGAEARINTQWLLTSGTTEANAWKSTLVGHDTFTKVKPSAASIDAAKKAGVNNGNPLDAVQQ
Sequence of Torsin-1A (Homo sapiens) (O14656 whole entry, looked up): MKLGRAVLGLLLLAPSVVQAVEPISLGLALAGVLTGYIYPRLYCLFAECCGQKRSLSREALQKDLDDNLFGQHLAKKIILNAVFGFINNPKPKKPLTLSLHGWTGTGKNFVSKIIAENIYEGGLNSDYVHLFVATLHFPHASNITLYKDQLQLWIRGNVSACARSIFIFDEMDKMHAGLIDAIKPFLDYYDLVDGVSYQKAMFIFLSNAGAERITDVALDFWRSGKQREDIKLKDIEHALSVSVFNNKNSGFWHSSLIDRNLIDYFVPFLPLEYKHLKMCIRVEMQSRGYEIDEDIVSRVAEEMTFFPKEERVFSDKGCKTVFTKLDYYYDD
Sequence of NADPH oxidase 4 (Homo sapiens) (Q9NPH5 whole entry, looked up): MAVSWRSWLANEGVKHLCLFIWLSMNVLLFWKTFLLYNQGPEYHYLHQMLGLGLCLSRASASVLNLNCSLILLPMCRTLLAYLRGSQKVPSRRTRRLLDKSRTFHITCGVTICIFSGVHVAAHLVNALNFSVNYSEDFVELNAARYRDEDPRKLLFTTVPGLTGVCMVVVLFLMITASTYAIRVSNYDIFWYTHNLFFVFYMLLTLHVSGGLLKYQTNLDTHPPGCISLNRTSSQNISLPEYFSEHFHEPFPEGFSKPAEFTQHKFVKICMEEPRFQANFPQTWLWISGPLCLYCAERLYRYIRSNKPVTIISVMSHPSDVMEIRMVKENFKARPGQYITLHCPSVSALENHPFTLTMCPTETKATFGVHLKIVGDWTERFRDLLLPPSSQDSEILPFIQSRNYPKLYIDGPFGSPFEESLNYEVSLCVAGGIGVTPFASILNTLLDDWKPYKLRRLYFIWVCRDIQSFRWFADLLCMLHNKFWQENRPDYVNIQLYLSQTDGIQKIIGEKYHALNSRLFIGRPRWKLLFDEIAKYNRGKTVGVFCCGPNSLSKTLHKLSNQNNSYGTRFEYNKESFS

| Compound | composite z-score [1] | z-score [2] | z-score [3] | z-score [4] | z-score [5] | composite z-score [6] | composite z-score [7] | composite z-score (Torsin-1A (Homo sapiens) [8]) | composite z-score (Torsin-1A (Homo sapiens) [9]) | composite z-score [10] | z-score [11] | composite z-score [12] | z-score [13] | z-score [14] | z-score [15] | z-score [16] | z-score [17] | z-score [18] | z-score [19] | z-score [20] |
| --- | --- | --- | --- | --- | --- | --- | --- | --- | --- | --- | --- | --- | --- | --- | --- | --- | --- | --- | --- | --- |
| COCC1=C([C@H](O)CCc2ccccc2)[C@H](CO)[C@@H]2C(=O)N(C)C(=O)[C@@H]2C1 | -0.147 | -0.398 (inactive) | -0.668 (inactive) | 0.496 (inactive) | -1.67 (inactive) | -0.11 | -0.0313 | 0.389 | 0.414 | 0.552 | 1.87 (inactive) | -0.0691 | 9.45 (active) | 1.29 (inactive) | -0.64 (inactive) | 0.254 (inactive) | 0.155 | -0.58 (inactive) | 0.371 (inactive) | 0.4 |
| O=C1C2C=CC(C(O)c3cccc4ccccc34)N(Nc3ccccc3)C2C(=O)N1c1ccccc1 (stereo not given) | 0.336 | -1.3 (inactive) | -1.46 (inactive) | 0.429 (inactive) | -0.637 (inactive) | 0.595 | 0.0705 | 0.327 | 0.463 | 0.296 | -0.692 (inactive) | 0.528 | 8.49 (active) | 2.06 (inactive) | 0.214 (inactive) | 1.41 (inactive) | -0.594 | -0.627 (inactive) | -3.83 (inactive) | -3.17 |
| COCCCNC(=O)[C@]1(Cc2ccccc2)N=C(c2ccc(OCCCO)cc2)O[C@@H]1c1ccccc1N=[N+]=[N-] | 1.1 | -5.91 (inactive) | -1.57 (inactive) | 0.101 (inactive) | -0.844 (inactive) | 0.607 | -0.0136 | 1.04 | 1.04 | -0.46 | 1.1 (inactive) | 0.334 | 31.9 (active) | 27.3 (active) | 2.49 (inactive) | 2.24 (inactive) | 1.44 | -5.51 (inactive) | -2.84 (inactive) | -2.21 |
| Cc1ccc(S[C@]2(C(=O)NCC(C)C)CC(=O)N(C3CCCCC3)[C@@H]2c2ccc(CO)cc2I)cc1 | 0.249 | -4.87 (inactive) | -0.88 (inactive) | -0.619 (inactive) | 0.413 (inactive) | 0.411 | -0.0259 | 0.314 | 0.289 | 0.104 | 0.256 (inactive) | 0.568 | 4.6 (inactive) | 0.61 (inactive) | 0.796 (inactive) | 0.597 (inactive) | 0.212 | 1.54 (inactive) | -1.02 (inactive) | -2.07 |
| C[C@H]1ON(c2ccccc2)[C@@H](c2ccccc2)[C@@H]1C(=O)N1C(=O)OC[C@@H]1c1ccccc1 | -0.0367 | -0.133 (inactive) | 0.0377 (inactive) | -0.323 (inactive) | -0.251 (inactive) | 0.116 | -0.0403 | 0.151 | 0.201 | 0.657 | 0.319 (inactive) | -0.0141 | 1.66 (inactive) | 0.895 (inactive) | -0.372 (inactive) | 0.28 (inactive) | 0.238 | 0.198 (inactive) | -0.28 (inactive) | -0.654 |
| C=CCOC(=O)[C@H]1[C@@H]2C(=O)O[C@@H](c3ccccc3)[C@@H](c3ccccc3)N2[C@@H](c2ccc(OCCOC(=O)[C@H]3C[C@H]4C(=O)N[C@@H](CCCCN(C)C)C(=O)N4[C@H]3c3ccc(O)cc3)cc2)[C@]12C(=O)Nc1ccccc12 | 0.468 | -1.73 (inactive) | -0.063 (inactive) | -0.122 (inactive) | -0.322 (inactive) | -0.0375 | 0.0748 | 0.539 | 0.674 | 1.42 | -0.558 (inactive) | 1.13 | -0.862 (inactive) | 0.332 (inactive) | 3.2 (inactive) | 0.522 (inactive) | -0.259 | 2.21 (inactive) | 1.05 (inactive) | 0.576 |
| CCOc1cc(C(O)C2C=CC3C(=O)NC(=O)C3N2Nc2ccccn2)ccc1O (stereo not given) | 0.342 | 0.961 (inactive) | 0.543 (inactive) | -0.333 (inactive) | 0.153 (inactive) | 0.171 | -0.158 | -0.0106 | 0.12 | -0.476 | -1.17 (inactive) | 0.0253 | -0.251 (inactive) | 0.519 (inactive) | -0.195 (inactive) | 0.828 (inactive) | -1.27 | -1.35 (inactive) | -3.69 (inactive) | -1.57 |
| CCCC=C(CCC)[C@@H](NS(=O)(=O)c1ccccc1)c1ccc(C(F)(F)F)cc1 | 0.135 | -1.21 (inactive) | 0.514 (inactive) | 0.0007 (inactive) | 1.11 (inactive) | 1.33 | 0.105 | 0.354 | 0.56 | 0.0898 | -1.51 (inactive) | 0.775 | 4.38 (inactive) | 1.07 (inactive) | 0.482 (inactive) | 0.983 (inactive) | -0.0787 | -0.818 (inactive) | -1.19 (inactive) | 2.67 |
